Our source for the inhibition values is PubChem BioAssay AID485346 (Sanford-Burnham Center for Chemical Genomics, 2010).

Out of some 330,000 compounds screened, about 10,000 (3%) were called active.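 Rule for the calls: active = inhibition of at least 50% at 8 µM in the primary screen; inactive = the rest.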 The entries come from a sample that favours actives as a whole.

Chain of Protein Mdm4 (Homo sapiens) + E3 ubiquitin-protein ligase Mdm2 (Homo sapiens) (O15151 whole entry, looked up): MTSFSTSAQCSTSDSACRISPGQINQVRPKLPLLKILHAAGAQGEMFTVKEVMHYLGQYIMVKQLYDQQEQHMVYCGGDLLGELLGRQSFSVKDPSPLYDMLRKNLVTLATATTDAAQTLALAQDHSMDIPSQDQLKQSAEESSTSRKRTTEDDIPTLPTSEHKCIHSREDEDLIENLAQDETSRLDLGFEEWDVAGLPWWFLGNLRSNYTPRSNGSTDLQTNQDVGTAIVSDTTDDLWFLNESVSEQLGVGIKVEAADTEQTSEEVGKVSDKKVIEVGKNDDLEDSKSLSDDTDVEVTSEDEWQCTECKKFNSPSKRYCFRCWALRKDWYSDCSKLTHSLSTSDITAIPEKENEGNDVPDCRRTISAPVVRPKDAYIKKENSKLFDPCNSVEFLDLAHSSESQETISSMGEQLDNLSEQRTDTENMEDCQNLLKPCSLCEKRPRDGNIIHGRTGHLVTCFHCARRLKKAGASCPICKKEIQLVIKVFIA
Chain of Protein Mdm4 (Homo sapiens) + E3 ubiquitin-protein ligase Mdm2 (Homo sapiens) (Q00987 whole entry, looked up): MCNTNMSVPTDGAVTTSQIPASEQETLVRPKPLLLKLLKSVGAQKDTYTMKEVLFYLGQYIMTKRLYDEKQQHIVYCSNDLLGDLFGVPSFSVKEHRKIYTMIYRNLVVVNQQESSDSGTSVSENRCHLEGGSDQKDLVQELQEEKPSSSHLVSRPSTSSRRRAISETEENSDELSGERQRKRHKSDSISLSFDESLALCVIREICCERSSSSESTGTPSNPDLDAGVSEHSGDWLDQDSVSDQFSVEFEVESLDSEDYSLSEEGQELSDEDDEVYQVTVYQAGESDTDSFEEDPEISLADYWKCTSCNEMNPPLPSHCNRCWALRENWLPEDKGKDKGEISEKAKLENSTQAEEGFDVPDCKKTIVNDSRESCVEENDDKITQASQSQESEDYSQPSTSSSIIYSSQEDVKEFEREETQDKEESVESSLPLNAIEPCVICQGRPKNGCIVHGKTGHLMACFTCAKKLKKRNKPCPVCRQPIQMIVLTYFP

The assay has as its target Protein Mdm4 (Homo sapiens) + E3 ubiquitin-protein ligase Mdm2 (Homo sapiens) (UniProt O15151+Q00987). Description: disruptors of Mdm2/MdmX RING complex – cell-based, luminescence, split luciferase, SaOS-2, uHTS, primary screen (AID 485346). The following applies: SaOS-2 split-luciferase Mdm2/MdmX complementation, at 8 µM, active compounds read high.
For the compound `O=C(NCc1ccccc1)C1=C[C@H](C2CC2)C[C@H](OCc2ccc(CO)cc2)O1`, the inhibition was -19% (inactive).

On to `COCCCNc1nc2c(-c3cccc(C)c3)nnn2c2ccc(Cl)cc12`, for which the inhibition was 55.3% (active). To `Cc1noc(C)c1C(=O)OCC(=O)N1CCN(S(=O)(=O)c2ccc3ccccc3c2)CC1` belongs -6.59% (inactive). As to `Cc1ccc(F)cc1S(=O)(=O)Nc1cccc(C(=O)N2CCCC(C(N)=O)C2)c1` (stereo unspecified), the inhibition was 17.8% (inactive).

With `Cc1oc2c(c1C(=O)N1CCOCC1)C(=O)c1ccccc1C2=O`, the inhibition is 53.6% (active). The value for `Cc1cc(C)c2nc(N3CCC(C(=O)NCCN4CCOCC4)CC3)sc2c1` was 16.2% (inactive); that for `Cc1ccc(C)c(C(=O)N2CCC(n3nccc3NC(=O)C3CC3)CC2)c1` was 13.7% (inactive). The value for `COc1ccc(C(C(=O)NC2CCCC2)N(CCCO)C(=O)Cn2nnc(-c3ccc(C)o3)n2)cc1` (stereo unspecified) was -6.39% (inactive); that for `CC1CC(C)CN(C(=O)CSc2ccsc2[N+](=O)[O-])C1` (stereo unspecified) was -7.54% (inactive). Regarding `COc1cc(/C=N/NC(=O)c2ccoc2C)ccc1OCCN1CCCCC1`, the inhibition was 7.93% (inactive).

On to `Cc1cc([N+](=O)[O-])nn1CCCC(=O)Nc1cccnc1Cl`, for which the inhibition is 21.4% (inactive).

Regarding `CCN(CC)CCC(c1ccc2c(c1)OCO2)c1c(OC)cc(OC)c2c(-c3ccccc3)cc(=O)oc12` (stereo unspecified), the inhibition is 76.1% (active). For `CC(C)C[C@@H](CO)N1CCN(Cc2ccc(O)cc2)CCC1=O`, the inhibition is -30.6% (inactive). The value for `Cc1ccc(NC(=O)Nc2nnc(-c3ccncc3)s2)cc1` was 45.1% (inactive). To `O=C(Cn1nnc(-c2ccccc2)n1)N/N=C/c1ccc(-c2ccc(Cl)cc2)o1` belongs 69.4% (active); to `O=c1c(-c2cccc(Cl)c2)c[nH]n1-c1ccccc1`, -13.8% (inactive); to `COc1nc(N=C(N)N)nc2c(C)cccc12`, 22.9% (inactive).

Turning to `Cn1c(CCNS(=O)(=O)c2ccc(F)cc2)nnc1SCc1cccnc1`, the inhibition is 13.7% (inactive). To `O=C(c1ccncc1)N1CCN(S(=O)(=O)c2cccc([N+](=O)[O-])c2)CC1` belongs -3.71% (inactive); to `N/C(=N\OC(=O)c1ccc2c(c1)OCO2)c1ccc(Br)cc1`, 84.4% (active); to `COc1c(N2CCN(C(=S)Nc3ccccc3F)C(C)C2)c(F)cc2c(=O)c(C(=O)O)cn(C3CC3)c12` (stereo unspecified), -14.1% (inactive).

Consider `COc1ccc(CNC(=O)COC(=O)c2c(C)nn(-c3ccccc3)c2C)cc1OC`, for which the inhibition is -1.13% (inactive). In the case of `CC(OC(=O)CCCOc1ccccc1)C(=O)Nc1ccc(Cl)cn1` (stereo unspecified), the inhibition is 17.5% (inactive). To `Cc1ccc2nc(-c3ccncc3)cc(C(=O)Nc3ccc4c(c3)OCCO4)c2c1` belongs 60.7% (active); to `N#CCC(=O)N/N=C/c1cn(Cc2ccc3ccccc3c2)c2ccccc12`, 67.9% (active); to `CCCCn1c(N)c(N(CC(C)C)C(=O)c2ccc(Br)o2)c(=O)[nH]c1=O`, 25.9% (inactive). The value for `CCOc1ccc(NC(=O)CN(C)C(=O)Cc2sc(C)nc2-c2ccc(F)cc2)cc1OCC` was 10.8% (inactive); that for `Cc1cc(C)n2nc(C(=O)OCC(=O)N(C)CC(=O)Nc3ccc(F)cc3)nc2n1` was -1.93% (inactive). The value for `COc1ccc(-n2c(SCC(=O)Nc3sc4c(c3C#N)CCCC4)nnc2-c2ccc(O)cc2)cc1` was 33.8% (inactive); that for `O=P(O)(CN1CCCCCC1)C1Cc2ccccc2C1` was 10.7% (inactive). As for `Oc1cccc(/C=N/Nc2ccc(Cl)nn2)c1O`, the inhibition is 68.6% (active). Take `COc1ccc(CCN(C)C(=O)C23CC4CC(CC(Cl)(C4)C2)C3)cc1OC`: the inhibition was 27.9% (inactive). To `Cc1ccsc1C(=O)OCC(=O)c1cc(C)n(CC2CCCO2)c1C` (stereo unspecified) belongs 94.1% (active); to `COc1ccccc1-n1nnnc1SCC(=O)NC(=O)Cc1ccccc1`, -11.3% (inactive); to `CCOc1cc(/C=C/c2nc3ccccc3c(=O)[nH]2)cc(Br)c1OC`, 69.3% (active).

On to `Cc1nc2ccccc2n1CC(=O)N/N=C/c1cccnc1`, for which the inhibition is 25.2% (inactive).

Regarding `O=C(COC(=O)c1ccccc1)c1ccc2c(c1)OCCO2`, the inhibition was 35.8% (inactive). To `O=C(Cn1c2[n+](c3ccc(C(F)(F)F)cc31)CCCCC2)Nc1c(F)cccc1F` belongs 13% (inactive). The value for `Brc1cc(Br)c(Oc2cc(Br)c(Br)cc2Br)cc1Br` was 15.4% (inactive). As to `CC(OC(=O)CCc1nc(=O)c2ccccc2n1C)C(=O)NCc1ccc2c(c1)OCO2` (stereo unspecified), the inhibition is -11.9% (inactive). The value for `COc1cc(SC)ccc1C(=O)Nc1cc(C)ccn1` was -133% (inactive). The value for `CC(C)c1ccc(NC(=O)[C@@H](NC(=O)N2CC(=O)Nc3ccccc32)C(C)C)cc1` was 46.3% (inactive); that for `O=C(Nc1nc(-c2ccco2)c(-c2ccco2)s1)c1ccco1` was 27% (inactive); that for `Cc1c(CC(=O)NCCCCCC(=O)O)c(=O)oc2cc3occ(-c4ccccc4)c3cc12` was 7.02% (inactive). `CCOC(=O)c1c(-c2cccc(C)c2)csc1NC(=O)c1c(-c2ccccc2)noc1C`: the inhibition was 94.3% (active). The value for `COc1cc2c(cc1OC)CN(C(=O)c1cc(S(=O)(=O)N3CCCCC3)ccc1Cl)CC2` was 20.3% (inactive); that for `COCCNC(=O)c1ccc(S(=O)(=O)c2ccc(Cl)cc2)c(NC(C)=O)c1` was 14.7% (inactive). `CC(=O)N(Cc1cc(=O)[nH]c2ccccc12)c1ccc(C)cc1C`: the inhibition was 15.3% (inactive).

Regarding `COCCCNC(=O)/C=C/c1ccc(OCc2c(F)cccc2Cl)cc1`, the inhibition is -0.73% (inactive). As to `C=CCC[C@H](Cc1ccc(F)cc1)C(=O)OC[C@H](C)NC(=O)[C@H](CC=C)CC(=O)N(CCO)Cc1ccccc1`, the inhibition is -2.85% (inactive).

For `CCOC(=O)C(C)N(c1ccccc1Cl)S(C)(=O)=O` (stereo unspecified), the inhibition is 19% (inactive). To `Cc1ccc(C)c(N2CCN(S(=O)(=O)c3c(C)[nH]c(C)c3C(=O)N3CCCC3)CC2)c1` belongs 5.45% (inactive); to `Cc1ccc(-n2ncc3c2CCCC3NC(=O)c2cnccn2)cc1C` (stereo unspecified), 9.66% (inactive); to `Cc1c(NC(=O)CSc2cccc3cccnc23)c(=O)n(-c2ccccc2)n1C`, 65.2% (active). To `COc1ccc(NC(=O)N(C)C[C@H]2Oc3ccc(NC(=O)C4CC4)cc3C(=O)N([C@H](C)CO)C[C@@H]2C)cc1` belongs -5.08% (inactive); to `O=C(NCCc1ccccc1)C1CCN(S(=O)(=O)c2ccc(Br)s2)CC1`, 18.6% (inactive). To `Cc1ccc(Cn2c(=N)c(S(=O)(=O)c3ccc(C)cc3)cc3c(=O)n4ccccc4nc32)cc1` belongs 21.6% (inactive). For the compound `C=CCn1c(SCc2c(C)noc2C)nc2sc3c(c2c1=O)CCC(C)C3` (stereo unspecified), the inhibition is 52.5% (active). To `Cc1nc2nc(SCC(=O)Nc3cccc(F)c3)[nH]c2cc1Br` belongs 23.9% (inactive); to `COn1c(=O)c(=O)n(OC)c2ccccc21`, -14.5% (inactive). The value for `OCC[C@H]1C[C@H](O)[C@@H](O)[C@]2(Cc3ccccc3CO2)O1` was -20.7% (inactive); that for `CCNC(=O)N(CC)C[C@H]1N[C@@](CC)(C(=O)OC)[C@H]2C(=O)N(Cc3ccccc3)C(=O)[C@@H]12` was 13.8% (inactive). For the compound `O=C(Nc1nc2ccc([N+](=O)[O-])cc2s1)c1ccc(S(=O)(=O)N2CCCc3ccccc32)cc1`, the inhibition was 96.6% (active). The value for `COc1ccc2nc(NC(=O)NC3CCCCC3)sc2c1` was -142% (inactive); that for `CCCc1ccc(OCCNC(=O)c2ccco2)cc1` was -4.69% (inactive); that for `O=C1C(C=NCC2CCCO2)=C(O)c2ccccc21` (stereo unspecified) was -17% (inactive).

For the compound `Cc1c(CNCCc2ccccc2)c(C(=O)O)c(C)n1-c1ccccc1`, the inhibition was 8.96% (inactive).

With `Cc1ccc(S(=O)(=O)Oc2ccc(/C=N/NC(=O)c3ccncc3)cc2)cc1`, the inhibition was 16.6% (inactive). The value for `O=c1oc2ccccc2c(NC2CCCCC2)c1NS(=O)(=O)c1ccc(Cl)cc1` was 14.1% (inactive); that for `Cc1nonc1C1CCCN1Cc1nc(-c2ccc(F)cc2F)oc1C` (stereo unspecified) was 29.7% (inactive). To `COc1ccc(N2CCN(S(=O)(=O)CCNC(=O)C34CC5CC(CC(C5)C3)C4)CC2)cc1` belongs 17.2% (inactive); to `CCOC(=O)/C=c1\s/c(=C\c2ccc(C#N)cc2)c(=O)n1CC(=O)Nc1cccc(C)c1C`, 78% (active).

`COc1ccc(-c2cc(C(=O)Nc3ccccc3O)c3ccccc3n2)cc1`: the inhibition is 9.09% (inactive). For `CN(CCc1ccccn1)C(=O)CCC1CCCN(Cc2ccccc2OC(F)F)C1` (stereo unspecified), the inhibition is -29.3% (inactive). For the compound `CC1CCN(CCCNC(=O)CN2C(=O)CSc3ccc(S(=O)(=O)N4CCCCC4)cc32)CC1`, the inhibition is 13% (inactive). For `CCOC(=O)C(C)n1nc(-c2ccccc2)c2ccccc2c1=O` (stereo unspecified), the inhibition was 7.24% (inactive).

For the compound `CCNC(=O)COc1cc(C)c(Br)c(C)c1`, the inhibition was 15.7% (inactive). Turning to `Cc1cccc(C(=O)OC(C)CN2CCN(C)CC2)c1` (stereo unspecified), the inhibition was 15.4% (inactive). The value for `COc1nnc(-c2ccc(C)c(S(=O)(=O)N(C)C)c2)c2ccccc12` was 13.5% (inactive); that for `c1ccc2c(c1)CSc1sccc1C2=C1CCNCC1` was 78.5% (active).

Turning to `O=C(CSc1nc2ccc(Nc3nc(N4CCOCC4)nc(N4CCOCC4)n3)cc2s1)NCc1ccco1`, the inhibition was 20.3% (inactive). To `Cc1ccc(-c2ccc(=O)n(CC(=O)NCCCN3CCCCC3)n2)cc1` belongs 2.15% (inactive); to `Cc1ccc(-n2cnc3ncnc(-c4ccccc4)c32)cc1`, 6.32% (inactive); to `CCOc1cc(/C=N/Nc2cc(C)nc3ccc(C)cc23)ccc1O`, 3.4% (inactive). The value for `CN(C(=O)CCN1C(=O)/C(=C/c2ccccc2F)SC1=S)C1CCS(=O)(=O)C1` (stereo unspecified) was 24.9% (inactive). To `COc1ccc(C(=O)Nc2ncc3c(n2)-c2ccccc2CC3)cc1` belongs 22.2% (inactive).

The inhibition is the relative decrease from the control value, in per cent.
